What is called inhibition is the relative decrease from the control value, in per cent.

Unmarked numbers belong to inactive results. Active and inactive are the calls of the source.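 Rule for the calls: active = inhibition at or above 50% relative to wild type and mutant plate controls; inactive = inhibition below 50%.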

This note sets out measurements from PubChem BioAssay.

The assay is described as follows: inhibitors of Chlamydomonas gravitaxis, primary screen, whole organism, Chlamydomonas reinhardtii, WT vs cilia-less mutant, absorbance, 96-well (AID 463189).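 Note: 0% = wild type cc124 cells in DMSO and 100% = ciliumless bld1 mutant cells.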 Conditions: OD600 absorbance, 2 days, at 10 µM, hits give high values.
On to `N[C@@H](Cc1cnc[nH]1)C(=O)O`, for which the inhibition is -1.75%.
The value for `C[C@]12C=CC(=O)C=C1CC[C@@H]1C2=CC[C@]2(C)[C@@H](C(=O)CN3CCN(c4cc(N5CCCC5)nc(N5CCCC5)n4)CC3)CC[C@@H]12` was 3%; that for `O[Si](CCCN1CCCCC1)(c1ccc(F)cc1)C1CCCCC1` (stereo not given) was -1.85%; that for `CCCCCN(CCCCC)C(=O)C(CCC(=O)O)NC(=O)c1ccc(Cl)c(Cl)c1` (stereo not given) was -0.994%.
Turning to `COc1ccccc1N1CCN(CCCNc2c(C)c(=O)n(C)c(=O)n2C)CC1`, the inhibition is 5.61%.
To `C[C@](N)(Cc1ccc(O)c(O)c1)C(=O)O` belongs 5.26%; to `COc1ccc(CCN(C)CCc2ccc(OC)c(OC)c2)cc1OC`, 11.9%; to `O=C(O)Cc1ccc(O)c(O)c1`, 5.56%.
To `CCn1cc(C(=O)O)c(=O)c2cc3c(cc21)OCO3` belongs 1.71%; to `CCCCCCCCCCCCCCCCCCOC[C@H](COP(=O)([O-])OCC[N+](C)(C)C)OC`, -2.43%; to `CC(C)(CO)Cc1cc(C(C)(C)C)c(O)c(C(C)(C)C)c1`, -2.65%.
To `CCNC(=O)N1CCN(CCCC(c2ccc(F)cc2)c2ccc(F)cc2)CC1` belongs 133% (active); to `Cn1c(=O)[nH]c2ncn(C)c2c1=O`, -7.51%.
In the case of `C[C@H]1c2cccc(O)c2C(O)=C2C(=O)[C@]3(O)C(O)=C(C(N)=O)C(=O)[C@@H](N(C)C)[C@@H]3[C@@H](O)[C@@H]21`, the inhibition was 64.7% (active).
To `CCCCC[C@H](CC(=O)NO)C(=O)N[C@H](C(=O)N1CCC[C@H]1CO)C(C)C` belongs -2.25%.
To `O=c1[nH]ccc2c(O)cccc12` belongs 3.93%; to `NC12CC3CC(CC(C3)C1)C2`, -2.58%; to `O=C1NCN(c2ccccc2)C12CCN(CCCC(c1ccc(F)cc1)c1ccc(F)cc1)CC2`, -2.36%.
As to `NC(=S)NCCCC(N)C(=O)O` (stereo not given), the inhibition was 0.102%.
The value for `COC(=O)c1c(-c2cc(OC)c(OC)c(OC)c2)c2ccnc(OCc3ncccn3)c2c(=O)n1Cc1ccnc(C)c1` was -6.21%.
To `O=c1ccc2c(OCCCCc3ccccc3)c3ccoc3cc2o1` belongs 10.5%.
To `O=C(O)[C@@H]1C[C@@H](C(=O)O)N1` belongs -5.37%; to `N[C@@H](COP(=O)(O)O)C(=O)O`, 2.62%.
As for `CNCCC(Oc1ccccc1OC)c1ccccc1` (stereo not given), the inhibition was 13.4%.
To `NC[C@@H]1O[C@H](C23CC4CC(CC(C4)C2)C3)Cc2c1ccc(O)c2O` belongs 0.204%; to `NC(N)=NC(=O)c1nc(Cl)c(N2CCCCCC2)nc1N`, -1.07%.
`O=C(Nc1ccccc1)c1cc([N+](=O)[O-])ccc1Cl`: the inhibition is 2.4%.
As to `CN[C@H](CC(=O)O)C(=O)O`, the inhibition was 6.26%.
The value for `O=C(O)CN(CCOCCOCCN(CC(=O)O)CC(=O)O)CC(=O)O` was 3.4%.
Consider `COc1ccccc1N1CCN(CCCCNS(=O)(=O)c2cccc3c(N(C)C)cccc23)CC1`, for which the inhibition is -0.327%.
To `NC(C(=O)N[C@@H]1C(=O)N2C(C(=O)O)=C(Cl)CS[C@H]12)c1ccccc1` (stereo not given in full) belongs 7.28%.
With `O=c1c2ccccc2nc2n1CCc1c-2[nH]c2ccccc12`, the inhibition was 2.73%.
To `C=C[C@H]1CN2CCC1C[C@H]2[C@H](O)c1ccnc2ccc(OC)cc12` (stereo not given in full) belongs -14.7%.
For the compound `CN(C(=O)CCCOc1ccc2[nH]c(=O)ccc2c1)C1CCCCC1`, the inhibition was 3.15%.
The value for `CNC(=O)[C@H]1O[C@@H](n2cnc3c(NCc4ccc(N)cc4)ncnc32)C(O)[C@H]1O` (stereo not given in full) was -1.61%; that for `CCCC(=O)NCCc1c2n(c3ccc(OC)cc13)CCCc1ccccc1-2` was 5.19%.
The value for `Cc1cccc(C)c1OCC(C)N` (stereo not given) was 7.46%; that for `CCCn1c(=O)c2[nH]c(-c3ccc(OCC(=O)NCCN)cc3)nc2n(CCC)c1=O` was 3.94%; that for `COc1ccc2c(c1)CCC1C2CC[C@@]2(C)C1CC[C@@H]2NCCCCCCN1C(=O)C=CC1=O` (stereo not given in full) was 1.37%.
The value for `C=Cc1c(C)c2cc3[nH]c(cc4nc(cc5nc(cc1[nH]2)C(C)=C5CCC(=O)O)C(CCC(=O)O)=C4C)c(C)c3C=C` was 9.54%.
